Assay [1] can be described thus: NCI Yeast Anticancer Drug Screen. Data for the rad50 strain (AID 155).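 Further: 0% = growth of vehicle-only cultures of the same strain.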 The conditions noted are these: S. cerevisiae rad50 strain growth inhibition; at 50.0 µM; active compounds read high. The essentials:
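Inhibition values express reduced yeast growth in compound-treated cultures relative to vehicle-treated controls.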

Assay [2] is described as follows: NCI Yeast Anticancer Drug Screen. Data for the mec2-1 strain (AID 157). As to conditions: S. cerevisiae mec2-1 strain, at 50.0 µM, active compounds read high. The gist of the method: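 Yeast mec2-1 mutant treated with compound. Readout: growth inhibition vs vehicle controls.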
The nature of assay [3]: NCI Yeast Anticancer Drug Screen. Data for the sgs1 mgt1 strain (AID 161).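 Further: 0% = growth of cultures given vehicle only.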 As to conditions: S. cerevisiae sgs1 mgt1 strain, at 50.0 µM, active compounds read high. The gist of the method:
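Read-out: growth inhibition vs vehicle controls. Cells: mutant yeast strain deficient in DNA damage repair.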

Assay [4] can be described thus: NCI Yeast Anticancer Drug Screen. Data for the cln2 rad14 strain (AID 165).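 Further: 0% = growth equal to vehicle treated cultures.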 The conditions noted are these: S. cerevisiae cln2 rad14 strain, at 50.0 µM, active compounds read high. The essentials:
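cln2 rad14 yeast strain; compound exposure; growth inhibition read vs vehicle controls.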

Assay [5] is described as follows: NCI Yeast Anticancer Drug Screen. Data for the bub3 strain (AID 167). The conditions noted are these: S. cerevisiae bub3 mutant strain, at 50.0 µM, active compounds read high. The gist of the method:
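Steps: expose the mutant yeast strain to compound; grow alongside vehicle-treated cultures; measure growth; express inhibition against the vehicle cultures.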

A short description of assay [6]: NCI Yeast Anticancer Drug Screen. Data for the mlh1 rad18 strain (AID 175). The conditions noted are these: S. cerevisiae mlh1 rad18 strain growth inhibition; at 50.0 µM; active compounds read high. The essentials: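 Yeast w/ defined DNA-repair lesions; compound exposure; growth vs vehicle controls → % inhibition.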

This is part of a sample that, as a whole, favours compounds with a hit. Of some 79,000 tested, about 15% had one in any assay. Unmarked numbers belong to inactive results. Calls of active or inactive are those of the source. No stated cut-off is given here; in the data, active means growth inhibition above about 70%; inactive means the rest.

Turning to `COc1cccc(-c2nc(-c3cnccn3)n(Cc3ccccc3)n2)c1`, the growth inhibition in assay [1] is -49.1%; in assay [2], -60.7%; in assay [3] it was -59.8%; in assay [4], -22%; in assay [5], -46.5%; in assay [6] it was -38.8%.

Turning to `COc1ccc(N=C2C(=Nc3ccc(OC)cc3)N(S(=O)(=O)c3ccccc3)C(=S)N2c2ccc(OC)cc2)cc1`, the growth inhibition was -11.8% in assay [1]; -35% in assay [2]; -35.5% in assay [3]; -23.9% in assay [4]; 0.2% in assay [5]; -26.1% in assay [6].

As to `OC1C=COC2COC(c3ccccc3)OC12` (stereo not given), the growth inhibition in assay [1] was 4.1%; in assay [2], -8.95%; in assay [3], 6.1%; in assay [4], -21.1%; in assay [5] it was -5.4%; in assay [6] it was 10.2%.

As for `O=S(=O)(Nc1ccc(C(F)(F)F)cc1)c1ccc(F)cc1`, the growth inhibition in assay [1] was -5.7%; in assay [2], 7.35%; in assay [3], 26%; in assay [4] it was 15.9%; in assay [5], -0.95%; in assay [6] it was 28.1%.

With `CCOC(=O)/C(=C/c1cn(C(C)=O)c2ccccc12)P(=O)(OC)OC`, the growth inhibition in assay [1] was -28.9%; in assay [2], -4.1%; in assay [3], -1.15%; in assay [4], 13.8%; in assay [5] it was 5.75%; in assay [6] it was -15.8%.

For the compound `COC(=O)C1C=CN(N(C)C)C2=C1C(=O)c1c(O)cccc1C2=O` (stereo not given), the growth inhibition is 86% (active) in assay [1]; 93% (active) in assay [2]; 89.2% (active) in assay [3]; 88.1% (active) in assay [4]; 89.5% (active) in assay [5]; 90.2% (active) in assay [6].

For `O=C(O)CSc1c(Cl)c(=O)oc2ccc(Cl)cc12`, the growth inhibition in assay [1] is 30.3%; in assay [2], -6.6%; in assay [3], 20.2%; in assay [4] it was -2%; in assay [5] it was 17%; in assay [6] it was 43.9%.

With `N#Cc1c(O)c(N=Nc2ccccc2F)c(=O)n2c1[nH]c1ccccc12`, the growth inhibition in assay [1] is -24.4%; in assay [2] it was -15.7%; in assay [3], -10.4%; in assay [4], 4.1%; in assay [5] it was -6.85%; in assay [6], -47.8%.

Turning to `CCCCOB(OCCCC)Oc1c(C(C)(C)C)cc(C)cc1C(C)(C)C`, the growth inhibition is 1.5% in assay [1]; -14.2% in assay [2]; -2.55% in assay [3]; 15.5% in assay [4]; -10.2% in assay [5]; -3% in assay [6].

Regarding `CCOc1ccc(N=c2ccn3ccccc3c2)cc1`, the growth inhibition in assay [1] was -2.05%; in assay [2] it was -10.3%; in assay [3], -24.2%; in assay [4], -24.4%; in assay [5], 8.75%; in assay [6], -28.5%.

For `Cn1c(=O)c2c(-c3ccccc3)onc2n(C)c1=O`, the growth inhibition in assay [1] was 16.3%; in assay [2], 12.8%; in assay [3], 22.4%; in assay [4], 33.7%; in assay [5], 2.8%; in assay [6], 44.8%.

Take `O=C1N=C(C=c2ccc(=Cc3[nH]c(=O)n(CN4CCCCC4)c3O)cc2)C(=O)N1CN1CCCCC1`: the growth inhibition in assay [1] was 1.2%; in assay [2] it was -6.2%; in assay [3], 3.65%; in assay [4], 26.4%; in assay [5] it was -10.3%; in assay [6], -7.1%.

With `Oc1ccccc1C=Nc1ccccc1N=Cc1ccccc1O.[Zn]`, the growth inhibition in assay [1] was 6.45%; in assay [2] it was 4%; in assay [3] it was -3.45%; in assay [4], 26.5%; in assay [5], -4.05%; in assay [6], 12.9%.

In the case of `CC(C)=CCc1c(C)c(O)c(C)c(C)c1O`, the growth inhibition is 7.15% in assay [1]; 1.25% in assay [2]; 9.6% in assay [3]; -71.9% in assay [4]; -11.4% in assay [5]; 8.05% in assay [6].

`COc1ccc(C2=CSc3ccccc3N2)cc1`: the growth inhibition in assay [1] is 11.2%; in assay [2], 15.8%; in assay [3], 42.3%; in assay [4] it was 6.1%; in assay [5] it was 36.3%; in assay [6], 11.4%.

Turning to `CNc1ncnc2c1ncn2C`, the growth inhibition in assay [1] is 20.8%; in assay [2], 24.5%; in assay [3], -7.1%; in assay [4], -17.1%; in assay [5] it was 1.6%; in assay [6], -2.1%.

Consider `c1ccc(CCN2CCCCCCCC2)nc1`, for which the growth inhibition is 1.35% in assay [1]; 7.9% in assay [2]; -4.35% in assay [3]; -23.2% in assay [4]; -8.95% in assay [5]; -0.35% in assay [6].

Consider `NN(CC(=O)O)CC(=O)O`, for which the growth inhibition was 18.8% in assay [1]; -2.8% in assay [2]; 2% in assay [3]; 4.75% in assay [4]; 29.1% in assay [5]; 20.9% in assay [6].

With `COc1cccc(NC(=O)NCCN(C)c2ccccc2)c1`, the growth inhibition in assay [1] was -5.7%; in assay [2] it was 38.5%; in assay [3] it was 21.1%; in assay [4] it was -17.2%; in assay [5] it was 23.1%; in assay [6], 27.2%.

With `C=C1C(OC(=O)/C=C/c2ccccc2)CC(OC(C)=O)C2(C)C1CC1CC(OC(C)=O)C(C)=C(C(OC(C)=O)C2OC(C)=O)C1(C)C` (stereo not given), the growth inhibition is 38.5% in assay [1]; 6.35% in assay [2]; 14.1% in assay [3]; 21.4% in assay [4]; 25.4% in assay [5]; 24.5% in assay [6].

Regarding `COc1ccc2c(CCNC(C)=O)c(C(C)=O)[nH]c2c1`, the growth inhibition in assay [1] was -9.65%; in assay [2], -3.25%; in assay [3], 12.4%; in assay [4], 15.5%; in assay [5] it was -12.3%; in assay [6], 36.1%.

As for `CC(Br)C(=O)Nc1ccc(C(=O)O)c(O)c1` (stereo not given), the growth inhibition in assay [1] was 3.85%; in assay [2] it was -32.8%; in assay [3], -18.8%; in assay [4] it was 20.9%; in assay [5] it was -7.5%; in assay [6], 2.95%.

Regarding `COC(=Nc1cccc2ccccc12)Nc1cccc2ccccc12`, the growth inhibition was 1.95% in assay [1]; -3.5% in assay [2]; -4.35% in assay [3]; 7.95% in assay [4]; -2.3% in assay [5]; -2% in assay [6].

With `CC1=NN2C(c3ccc(C)cc3)=CSC2=NC(C)(C)C1`, the growth inhibition in assay [1] is 20.6%; in assay [2] it was -1.45%; in assay [3], 2.45%; in assay [4], 19.8%; in assay [5], 5%; in assay [6] it was -1.1%.

Take `CN(CCC[N+](C)(C)C)C(=O)C(c1ccccc1)c1ccccc1`: the growth inhibition in assay [1] is 45%; in assay [2], -0.25%; in assay [3] it was 19.2%; in assay [4] it was -9.55%; in assay [5] it was 6.35%; in assay [6], 2.7%.

With `CN1CCc2ccccc2/C(=C(/O)c2ccccc2)C1=O`, the growth inhibition in assay [1] was 28.8%; in assay [2], 7.15%; in assay [3], 12.3%; in assay [4], 24.9%; in assay [5], 13.3%; in assay [6], 10.1%.

For the compound `CC(=O)c1ccccc1NC(=O)C(=O)C(C(=O)c1ccccc1-c1ccccc1)C1OC(=O)c2ccccc21` (stereo not given), the growth inhibition was 25% in assay [1]; 2.95% in assay [2]; 8.3% in assay [3]; -49.8% in assay [4]; -1.35% in assay [5]; 11.3% in assay [6].

For the compound `CC(C)OC(=O)Nc1cccc(NC(=O)OCCCl)c1`, the growth inhibition in assay [1] is 7.1%; in assay [2], -3.65%; in assay [3] it was 9.15%; in assay [4] it was -9.85%; in assay [5], -8.8%; in assay [6], -7.1%.

As for `NNC(=S)NC1CCCCC1`, the growth inhibition in assay [1] is 29.8%; in assay [2], -4.45%; in assay [3] it was 29.8%; in assay [4], 12.2%; in assay [5] it was 16.9%; in assay [6], 36%.

As to `COC(=O)/C=C/c1c(=O)c(C(=O)OC)cn2cnc3nc[nH]c3c12`, the growth inhibition was -14.5% in assay [1]; 2.35% in assay [2]; -20.6% in assay [3]; -13.3% in assay [4]; -5.9% in assay [5]; -5.8% in assay [6].

Turning to `CC(=O)Nc1ccc(Cc2[nH]c(=O)[nH]c(=O)c2Br)cc1`, the growth inhibition is 4.3% in assay [1]; -30.9% in assay [2]; -19.6% in assay [3]; -0.6% in assay [4]; 1.05% in assay [5]; -16.2% in assay [6].

For the compound `COC(=O)N(c1ccccc1)c1ccccn1`, the growth inhibition is -16.6% in assay [1]; -9.95% in assay [2]; -10.2% in assay [3]; 10.7% in assay [4]; 4.3% in assay [5]; -22.6% in assay [6].

With `CN(C)CCNc1nnc(NCCN(C)C)c2cc3ccccc3cc12`, the growth inhibition in assay [1] was -0.7%; in assay [2], 27.3%; in assay [3], -2.45%; in assay [4] it was 10.5%; in assay [5], -1.4%; in assay [6], 7.45%.

As to `Nc1ccccc1Sc1ccc(C(=O)O)cc1[N+](=O)[O-]`, the growth inhibition in assay [1] is 19.6%; in assay [2], 20.2%; in assay [3], 7.75%; in assay [4], -3.55%; in assay [5] it was 22.2%; in assay [6], -6.5%.

In the case of `O=C(C(c1ccccc1)c1ccccc1)N(CCO)c1ccccc1`, the growth inhibition in assay [1] was -12%; in assay [2], -28.6%; in assay [3] it was -4.2%; in assay [4], -9.5%; in assay [5], -4.6%; in assay [6], -0.65%.

Consider `CC12OC(=O)C(C#N)C1(C)C1C(=O)CCCC12` (stereo not given), for which the growth inhibition in assay [1] was -2.8%; in assay [2], -7.55%; in assay [3], 7.4%; in assay [4] it was 1.9%; in assay [5], -0.3%; in assay [6] it was -8.55%.

As for `CCCc1c(O)c(=O)c2c(OC)cc(OC)c3c4c(OC)cc(OC)c5c(=O)c(O)c(CCC)c(c1c23)c54`, the growth inhibition in assay [1] is 86.1% (active); in assay [2], 89.4% (active); in assay [3] it was 81.3% (active); in assay [4] it was 84.5% (active); in assay [5], 75.8% (active); in assay [6], 89% (active).

With `CS(=O)(=O)OCCC(COS(C)(=O)=O)NC(=O)c1ccccc1` (stereo not given), the growth inhibition in assay [1] is -3.75%; in assay [2] it was -8.95%; in assay [3], -2.85%; in assay [4], -18.1%; in assay [5], -10.3%; in assay [6], -4.95%.

As for `CCCCCCCCCCCCCCCCCCCl`, the growth inhibition in assay [1] is 4.9%; in assay [2], 6.6%; in assay [3] it was 0.05%; in assay [4], -31.1%; in assay [5], 5.7%; in assay [6], 28.4%.

For `O=C1c2c(nc3ccccc3c2-c2ccccc2)CN1Nc1ccccn1`, the growth inhibition is -2.5% in assay [1]; -4.1% in assay [2]; 6.8% in assay [3]; 12.8% in assay [4]; -5.7% in assay [5]; -33.9% in assay [6].

The values above are taken from PubChem BioAssay (NCI).
